Measurements published in the supplement of paper PMC11732987, “Enantioselective OTUD7B fragment discovery through chemoproteomics screening and high-throughput optimisation” (Communications Chemistry, 2025).

How the values were obtained:
Experiment in all cases: log2 ratio of Biotin-Ahx-Ub-VS probe labelling (fragment/DMSO); higher = less target engagement (more negative = stronger competition), active = hit call of the paper (q ≤ 0.05, log2 ratio ≤ -1)
Settings in all cases: compound concentration: 200 uM; treatment time: 3 h
OTUD6B = biological target: T1, OTUD6B (UniProt Q8N6M0)
T1 sequence (whole entry): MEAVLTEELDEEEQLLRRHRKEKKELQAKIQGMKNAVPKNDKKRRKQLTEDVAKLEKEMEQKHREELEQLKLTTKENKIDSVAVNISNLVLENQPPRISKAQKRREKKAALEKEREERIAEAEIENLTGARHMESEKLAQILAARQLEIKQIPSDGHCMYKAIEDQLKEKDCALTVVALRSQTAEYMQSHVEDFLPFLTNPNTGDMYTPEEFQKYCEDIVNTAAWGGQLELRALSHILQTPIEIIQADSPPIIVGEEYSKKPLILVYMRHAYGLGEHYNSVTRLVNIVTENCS
Method in brief: (§1)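 Using Biotin-Ahx-Ub-VS at 0.5 µM final for 1 h, DUBs were labelled in HEK293T lysate (495 µg per sample) that had first been treated in triplicate with fragment at 200 µM or vehicle for 3 h. NeutrAvidin enrichment, LysC and trypsin digestion and diaPASEF LC-MS/MS followed. Spectronaut label-free quantities were global-median-normalised. Values are average log2 fragment/vehicle ratios by unpaired t-test, using proteins with ≥2 unique peptides.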

OTUD7B = biological target: T2, OTUD7B (UniProt Q6GQQ9)
T2 sequence (whole entry): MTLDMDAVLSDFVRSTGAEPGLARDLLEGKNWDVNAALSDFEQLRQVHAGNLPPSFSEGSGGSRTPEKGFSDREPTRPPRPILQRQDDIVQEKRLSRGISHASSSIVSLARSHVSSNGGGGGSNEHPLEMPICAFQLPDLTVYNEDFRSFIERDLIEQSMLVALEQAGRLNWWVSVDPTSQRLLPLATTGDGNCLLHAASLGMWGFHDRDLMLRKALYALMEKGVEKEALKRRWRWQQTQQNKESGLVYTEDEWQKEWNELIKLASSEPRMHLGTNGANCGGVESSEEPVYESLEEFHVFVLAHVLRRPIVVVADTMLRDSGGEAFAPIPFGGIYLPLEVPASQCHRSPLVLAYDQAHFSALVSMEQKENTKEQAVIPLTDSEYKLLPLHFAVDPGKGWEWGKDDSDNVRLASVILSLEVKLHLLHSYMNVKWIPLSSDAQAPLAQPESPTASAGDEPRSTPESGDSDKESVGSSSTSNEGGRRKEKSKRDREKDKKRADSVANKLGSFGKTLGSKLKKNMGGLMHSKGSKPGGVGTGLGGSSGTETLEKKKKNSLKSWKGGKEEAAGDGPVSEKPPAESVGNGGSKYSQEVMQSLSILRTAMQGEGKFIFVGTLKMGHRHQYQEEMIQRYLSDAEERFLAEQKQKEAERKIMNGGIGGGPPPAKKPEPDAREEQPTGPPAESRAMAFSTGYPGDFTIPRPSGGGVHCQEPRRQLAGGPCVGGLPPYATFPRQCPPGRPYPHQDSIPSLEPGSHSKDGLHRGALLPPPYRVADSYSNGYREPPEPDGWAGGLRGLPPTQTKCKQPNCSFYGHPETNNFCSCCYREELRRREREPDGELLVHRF
Method in brief: as §1

PRPF8 = PRPF8 (UniProt Q6P2Q9)
Method in brief: as §1

PSMD7 = biological target: T3, PSMD7 (UniProt P51665)
T3 sequence (whole entry): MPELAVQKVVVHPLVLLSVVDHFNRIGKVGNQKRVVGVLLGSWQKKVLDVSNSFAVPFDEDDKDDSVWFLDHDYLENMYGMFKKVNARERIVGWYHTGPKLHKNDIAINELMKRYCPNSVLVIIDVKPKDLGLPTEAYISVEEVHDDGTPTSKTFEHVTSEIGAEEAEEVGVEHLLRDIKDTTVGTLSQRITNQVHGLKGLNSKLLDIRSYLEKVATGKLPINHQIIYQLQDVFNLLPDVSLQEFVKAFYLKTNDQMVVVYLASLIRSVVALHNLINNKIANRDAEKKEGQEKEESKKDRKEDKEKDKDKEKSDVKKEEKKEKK
Method in brief: as §1

UCHL1 = UCHL1 (UniProt P09936)
Chain of UCHL1 (P09936 whole entry, looked up): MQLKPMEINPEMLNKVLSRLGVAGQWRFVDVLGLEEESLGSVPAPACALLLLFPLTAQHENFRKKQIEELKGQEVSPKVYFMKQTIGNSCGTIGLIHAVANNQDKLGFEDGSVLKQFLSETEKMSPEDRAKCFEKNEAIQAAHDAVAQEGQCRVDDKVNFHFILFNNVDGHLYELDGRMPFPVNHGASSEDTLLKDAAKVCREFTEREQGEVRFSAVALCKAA
Method in brief: as §1

UCHL3 = biological target: T4, UCHL3 (UniProt P15374)
T4 sequence (whole entry): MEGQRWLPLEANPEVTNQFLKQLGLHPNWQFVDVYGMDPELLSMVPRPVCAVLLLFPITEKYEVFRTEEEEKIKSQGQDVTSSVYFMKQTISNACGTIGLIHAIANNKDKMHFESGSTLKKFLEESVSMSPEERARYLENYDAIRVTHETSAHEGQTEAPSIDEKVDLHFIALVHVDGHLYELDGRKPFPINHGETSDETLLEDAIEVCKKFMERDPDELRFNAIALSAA
Method in brief: as §1

UCHL5 = biological target: T5, UCHL5 (UniProt Q9Y5K5)
T5 sequence (whole entry): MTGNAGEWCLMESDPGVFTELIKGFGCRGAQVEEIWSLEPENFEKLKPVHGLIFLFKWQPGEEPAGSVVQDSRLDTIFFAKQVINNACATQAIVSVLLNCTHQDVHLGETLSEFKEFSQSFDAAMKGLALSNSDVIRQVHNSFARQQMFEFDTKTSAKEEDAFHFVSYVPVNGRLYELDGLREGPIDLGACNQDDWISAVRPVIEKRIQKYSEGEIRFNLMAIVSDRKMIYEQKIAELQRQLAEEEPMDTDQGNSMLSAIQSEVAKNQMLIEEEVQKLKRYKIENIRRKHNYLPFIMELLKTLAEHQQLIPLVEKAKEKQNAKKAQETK
Method in brief: as §1

USP10 = USP10 (UniProt Q14694)
Chain of USP10 (Q14694 whole entry): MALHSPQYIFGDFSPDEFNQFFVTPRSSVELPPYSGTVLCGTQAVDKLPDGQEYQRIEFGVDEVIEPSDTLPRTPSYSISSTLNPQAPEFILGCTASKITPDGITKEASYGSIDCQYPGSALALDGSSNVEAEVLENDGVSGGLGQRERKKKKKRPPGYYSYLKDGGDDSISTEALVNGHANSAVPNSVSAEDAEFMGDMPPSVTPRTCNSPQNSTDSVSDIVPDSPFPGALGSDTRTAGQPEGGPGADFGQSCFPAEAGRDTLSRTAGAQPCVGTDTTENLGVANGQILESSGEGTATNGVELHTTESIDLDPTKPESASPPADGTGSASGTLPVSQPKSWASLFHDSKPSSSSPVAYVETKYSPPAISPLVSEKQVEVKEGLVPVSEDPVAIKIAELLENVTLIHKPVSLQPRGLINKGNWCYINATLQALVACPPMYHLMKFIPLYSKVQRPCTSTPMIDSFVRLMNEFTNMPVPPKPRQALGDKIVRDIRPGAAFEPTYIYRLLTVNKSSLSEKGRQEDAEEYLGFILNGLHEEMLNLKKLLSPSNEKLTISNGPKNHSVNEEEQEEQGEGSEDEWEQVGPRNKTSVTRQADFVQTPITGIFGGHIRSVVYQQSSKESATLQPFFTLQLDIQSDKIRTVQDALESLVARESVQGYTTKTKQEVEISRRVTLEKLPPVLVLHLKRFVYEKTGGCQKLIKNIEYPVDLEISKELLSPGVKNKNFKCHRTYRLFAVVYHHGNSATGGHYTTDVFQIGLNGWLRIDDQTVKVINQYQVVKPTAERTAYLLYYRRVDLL
Method in brief: as §1

USP15 = biological target: T6, USP15 (UniProt Q9Y4E8)
T6 sequence (whole entry): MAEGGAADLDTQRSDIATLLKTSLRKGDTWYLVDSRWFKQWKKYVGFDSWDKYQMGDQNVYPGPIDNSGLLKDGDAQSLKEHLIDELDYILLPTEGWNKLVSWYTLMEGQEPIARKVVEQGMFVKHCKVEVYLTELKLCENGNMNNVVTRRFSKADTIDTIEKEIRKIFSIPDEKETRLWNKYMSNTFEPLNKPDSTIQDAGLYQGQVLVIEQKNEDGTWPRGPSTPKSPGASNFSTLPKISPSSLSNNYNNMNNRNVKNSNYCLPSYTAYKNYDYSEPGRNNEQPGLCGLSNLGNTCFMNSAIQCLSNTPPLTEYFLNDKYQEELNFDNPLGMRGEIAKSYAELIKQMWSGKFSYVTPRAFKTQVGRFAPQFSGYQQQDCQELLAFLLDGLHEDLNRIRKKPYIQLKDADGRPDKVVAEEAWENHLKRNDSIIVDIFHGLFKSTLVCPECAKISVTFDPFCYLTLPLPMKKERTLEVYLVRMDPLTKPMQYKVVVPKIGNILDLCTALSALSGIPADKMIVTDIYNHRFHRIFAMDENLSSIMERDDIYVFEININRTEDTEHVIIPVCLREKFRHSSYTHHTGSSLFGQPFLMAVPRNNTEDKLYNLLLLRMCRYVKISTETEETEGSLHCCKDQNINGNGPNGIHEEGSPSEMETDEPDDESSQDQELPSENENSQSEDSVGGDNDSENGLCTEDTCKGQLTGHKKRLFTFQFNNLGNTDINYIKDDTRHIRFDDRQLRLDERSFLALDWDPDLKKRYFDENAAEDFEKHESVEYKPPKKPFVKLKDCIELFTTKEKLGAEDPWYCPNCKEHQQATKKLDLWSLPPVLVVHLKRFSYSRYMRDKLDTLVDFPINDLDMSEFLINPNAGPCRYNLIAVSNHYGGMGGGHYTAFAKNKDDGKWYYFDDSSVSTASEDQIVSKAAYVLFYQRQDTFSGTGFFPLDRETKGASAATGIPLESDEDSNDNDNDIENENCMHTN
Method in brief: as §1

USP16 = USP16 (UniProt Q9Y5T5)
Chain of USP16 (Q9Y5T5 whole entry, looked up): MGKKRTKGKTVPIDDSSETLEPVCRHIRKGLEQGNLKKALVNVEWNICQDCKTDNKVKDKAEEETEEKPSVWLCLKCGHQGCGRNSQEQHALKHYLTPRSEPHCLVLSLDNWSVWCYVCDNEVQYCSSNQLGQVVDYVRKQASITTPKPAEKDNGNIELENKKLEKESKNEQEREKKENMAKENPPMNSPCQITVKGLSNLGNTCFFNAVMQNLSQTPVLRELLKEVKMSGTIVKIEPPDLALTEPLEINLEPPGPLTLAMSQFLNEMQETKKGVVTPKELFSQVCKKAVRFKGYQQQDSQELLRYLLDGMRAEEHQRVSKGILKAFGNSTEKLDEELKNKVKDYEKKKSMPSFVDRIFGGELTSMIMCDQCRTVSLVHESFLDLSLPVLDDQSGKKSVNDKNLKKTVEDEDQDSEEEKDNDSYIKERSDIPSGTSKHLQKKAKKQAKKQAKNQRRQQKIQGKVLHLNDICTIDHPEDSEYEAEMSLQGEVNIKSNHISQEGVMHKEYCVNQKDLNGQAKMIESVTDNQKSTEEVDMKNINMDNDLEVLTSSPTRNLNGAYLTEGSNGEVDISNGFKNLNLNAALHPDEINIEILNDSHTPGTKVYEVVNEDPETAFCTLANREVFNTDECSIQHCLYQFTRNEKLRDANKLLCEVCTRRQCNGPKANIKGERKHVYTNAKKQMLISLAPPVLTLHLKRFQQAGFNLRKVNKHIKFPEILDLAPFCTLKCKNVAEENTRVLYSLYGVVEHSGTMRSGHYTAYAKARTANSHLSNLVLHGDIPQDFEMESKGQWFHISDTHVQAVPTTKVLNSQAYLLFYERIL
Method in brief: as §1

Measured: log2 ratio of Biotin-Ahx-Ub-VS probe labelling

CC1Cc2ccccc2N1C(=O)CCl (stereo not given)
inactive: OTUD6B -0.391 | OTUD7B -0.238 | PRPF8 -0.117 | PSMD7 -0.328 | UCHL3 0.164 | UCHL5 -0.572 | USP10 -0.242 | USP15 -0.382 | USP16 0.0877
active: UCHL1 -1.4
